Results from the supplement of paper PMC6522484.
± gives the standard deviation of the averaged measurements.

How the values were obtained:
DLD1 [1] = assay: cell viability (CellTiter-Glo) relative to plate median (fraction of plate median); higher = more viable cells; details: 5 µM; treatment time 24 h; reporter: 7TFP
In short: (§1)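 Colorectal cancer cell lines stably carrying lentiviral TCF/Wnt firefly luciferase reporters (7TFP or TCF4/Wnt) were plated in 384-well plates and, 24 h later, given library compounds at a final 5 µM for 24 h. Firefly luciferase or CellTiterGlo luminescence was read on parallel plates with a Tecan F500 reader. Each well's signal was normalised to the plate median in webcellHTS2 (additive, without log transformation). Values are the mean of two independent replicates.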

HCT116 = assay: as above; details: 5 µM; treatment time 24 h; reporter: TCF4/Wnt
In short: as §1

SW480 [2] = assay: as above; details: 5 µM; treatment time 24 h; reporter: 7TFP
In short: as §1

DLD1 [3] = assay: TCF/Wnt firefly luciferase reporter signal relative to plate median (fraction of plate median); higher = higher Wnt reporter signal; details: 5 µM; treatment time 24 h; reporter: 7TFP
In short: as §1

SW480 [4] = assay: as above; details: 5 µM; treatment time 24 h; reporter: 7TFP
In short: as §1

SMILES	cell viability (DLD1 [1])	cell viability (HCT116)	cell viability (SW480 [2])	TCF/Wnt firefly luciferase reporter signal (DLD1 [3])	TCF/Wnt firefly luciferase reporter signal (SW480 [4])
CC1(C)C[C@@H]2/C(CO)=C\C=C/[C@@](C)(O)CC[C@]21O	1.08 ± 0.2	0.946 ± 0.063	1 ± 0.022	1.11 ± 0.24	0.818 ± 0.093
O=C(O)[C@H](O)[C@@](O)(Cc1ccc(O)cc1)C(=O)O	0.954 ± 0.08	0.962 ± 0.082	0.955 ± 0.021	1.005 ± 0.0071	0.923 ± 0.11
CO/N=C(\C(=O)N[C@@H]1C(=O)N2C(C(=O)O)=C(COC(N)=O)CS[C@H]12)c1ccco1	0.915 ± 0.088	0.949 ± 0.023	0.938 ± 0.027	0.976 ± 0.1	1.13 ± 0.028
C/C=C(/C(=C/C)c1ccc(O)cc1)c1ccc(O)cc1	0.987 ± 0.018	0.997 ± 0.061	1 ± 0.015	1.07 ± 0.15	1.09 ± 0.071
CCCCC/C=C/CCC(=O)N[C@H]1[C@H](Oc2c3cc4cc2Oc2ccc(cc2Cl)[C@@H](O[C@@H]2O[C@H](CO)[C@@H](O)[C@H](O)[C@H]2NC(C)=O)[C@@H]2NC(=O)[C@H](NC(=O)[C@@H]4NC(=O)[C@H]4NC(=O)C(Cc5ccc(c(Cl)c5)O3)NC(=O)[C@H](N)c3ccc(O)c(c3)Oc3cc(O)cc4c3)c3ccc(O)c(c3)-c3c(OC4O[C@H](CO)[C@@H](O)[C@H](O)[C@@H]4O)cc(O)cc3[C@@H](C(=O)O)NC2=O)O[C@H](CO)[C@@H](O)[C@@H]1O (stereo not given in full) [TEICOPLANIN [A(2-1) shown]]	1.04 ± 0.035	1.01 ± 0.07	1.02 ± 0.083	0.971 ± 0.0071	1 ± 0.04
C/C=C(\C)C(=O)O[C@@H]1c2c(ccc3ccc(=O)oc23)OC(C)(C)[C@@H]1OC(C)=O	0.969 ± 0.011	0.92 ± 0.029	0.926 ± 0.047	0.997 ± 0.075	1.09 ± 0.057
C[C@@H]1Cc2cc(O)cc(O)c2C(=O)O[C@H](C)CC(=O)O[C@H](CO)CC(=O)O[C@H](C)Cc2cc(O)cc(O)c2C(=O)O[C@H](C)CC(=O)O1	1.04 ± 0.11	1.14 ± 0.035	1.01 ± 0.062	0.938 ± 0.028	1.05 ± 0.05
Cc1ccc(S(=O)(=O)NC(=O)NN2CC3CCCC3C2)cc1 (stereo not given)	0.95 ± 0.063	0.999 ± 0.044	0.974 ± 0.052	1.07 ± 0.071	0.9645 ± 0.0035
CCCc1nc2c(C)cc(-c3nc4ccccc4n3C)cc2n1Cc1ccc(-c2ccccc2C(=O)O)cc1	0.975 ± 0.12	0.992 ± 0.054	1.01 ± 0.021	0.98 ± 0.028	1 ± 0.021
CO/N=C(\C(=O)N[C@@H]1C(=O)N2C(C(=O)O)=C(CSc3nc(=O)c(O)nn3C)CS[C@H]12)c1csc(N)n1	1.06 ± 0.071	1.06 ± 0.071	0.98 ± 0.071	1.1 ± 0.14	0.96 ± 0.057
Oc1ccc(O)cc1	0.839 ± 0.11	0.856 ± 0.022	0.959 ± 0.1	1.14 ± 0.14	1.04 ± 0.2
COc1ccccc1OCC(O)COC(N)=O (stereo not given)	1.02 ± 0.076	1.01 ± 0.089	0.995 ± 0.035	0.982 ± 0.054	0.967 ± 0.047
C=C[C@]1(C)C=C2C(=O)[C@@]3(O)OC(=O)[C@@]4(CCCC(C)(C)[C@H]34)[C@@]2(O)CC1 [Sphaeropsidin A]	0.898 ± 0.16	0.973 ± 0.067	0.952 ± 0.015	0.938 ± 0.086	1.05 ± 0.19
CC(C)=CC1C(C(=O)O)C1(C)C (stereo not given)	1 ± 0.037	0.98 ± 0.057	0.977 ± 0.047	0.897 ± 0.065	1.02 ± 0.058
